# According to PubChem BioAssay (EPA / NIEHS):
# Several values for one entry are separate records, joined by “and”; a condition that tells them apart may be missing. Equal entries are not always repeated. Records with an inconclusive call do not appear. The source holds several records for some structures; these can differ, active in one and inactive in another. Activity calls are given as the source filed them. Rule for the calls, unless noted: active = hit-call score of the fitted dose curve at least 0.9, where 1 is the maximum; inactive = score below 0.9.
# Assays:
# [1] = biological target: Nucleoli Translocation, AR (gene 367) (UniProt P10275); assay: UPITT_HCI_U2OS_AR_TIF2_Nucleoli_Antagonist: University of Pittsburgh U2OS Androgen Receptor-Transcriptional Intermediary Factor 2 (AR-TIF2) Antagonism High Content Imaging Assay for Nucleoli Translocation (AID 2283997; active = hit-call score of the fitted dose curve at least 0.9, where 1 is the maximum)
# Summary of the method: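 Measured quantity was AR-RFP fluorescence localized to nucleoli in engineered U2OS cells also bearing TIF2-GFP, acquired on automated high-content imagers. Primary testing used 20 uM compound; actives were confirmed in triplicate wells.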
# [2] = biological target: Nucleoli Translocation, AR (gene 367) (UniProt P10275); assay: UPITT_HCI_U2OS_AR_TIF2_Nucleoli_Agonist: University of Pittsburgh U2OS Androgen Receptor-Transcriptional Intermediary Factor 2 (AR-TIF2) Agonism High Content Imaging Assay for Nucleoli Translocation (AID 2283998; active = hit-call score of the fitted dose curve at least 0.9, where 1 is the maximum)
# Summary of the method: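 Red-tagged human androgen receptor co-expressed with GFP-tagged TIF2 serves as the binding reporter. Primary testing used 20 uM final (0.2% DMSO); follow-up dose response covered 0.195 to 50 uM final (0.5% DMSO).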
# [3] = biological target: Ratio of Nucleoli Translocation and Cytoplasm, AR (gene 367) (UniProt P10275); assay: UPITT_HCI_U2OS_AR_TIF2_Nucleoli_Cytoplasm_Ratio_Antagonist: University of Pittsburgh U2OS Androgen Receptor-Transcriptional Intermediary Factor 2 (AR-TIF2) Antagonism High Content Imaging Assay for Ratio of Nucleoli Translocation and Cytoplasm (AID 2283999; active = hit-call score of the fitted dose curve at least 0.9, where 1 is the maximum;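 note: antagonists lower the DHT-driven ratio of nucleolar to cytoplasmic red signal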)
# Summary of the method: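 U2OS cells co-expressing RFP-tagged human AR and GFP-tagged TIF2, antagonist mode with DHT as baseline. Nucleolar-to-cytoplasmic red fluorescence ratio imaged by high-content microscopy; final compound 20 uM (0.2% DMSO) primary, 0.195–50 uM (0.5% DMSO) concentration-response.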
# [4] = CCTE_Harrill_HTTr_Viability_MCF7: CCTE's 6-hour Cell Viability Assessment for the High-Throughput Transcriptomics (HTTr) Platform, in MCF-7 cells cultured in DMEM + 10% fetal bovine serum, Harrill Lab (AID 2284010)
# Summary of the method: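 MCF-7 cells in DMEM + 10% FBS, 384-well, exposed 6 h to an eight-point dilution series. Membrane integrity scored by high-content imaging of propidium iodide exclusion; bidirectional fit versus DMSO.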
# [5] = CCTE_Harrill_HTTr_Apoptosis_MCF7: CCTE's 6-hour Apoptosis Assessment for the High-Throughput Transcriptomics (HTTr) Platform, in MCF-7 cells cultured in DMEM + 10% fetal bovine serum, Harrill Lab (AID 2284011)
# Summary of the method: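 Cells are dosed with test chemicals at eight concentrations and imaged 6 hours later for caspase-3/7 activity using a green fluorogenic detection reagent. Activity is fitted in both directions against DMSO controls.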
# [6] = CCTE_Harrill_HTTr_CellCount_MCF7: CCTE's Cell Proliferation Assessment for the High-Throughput Transcriptomics (HTTr) Platform, Harrill Lab (AID 2284012; active = hit-call score of the fitted dose curve at least 0.9, where 1 is the maximum;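 note: cells exposed to compound for six hours; intended direction is loss of nuclei count meaning fewer cells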)
# Summary of the method: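 MCF7 cells exposed 6 hours to an eight-point dilution series; Hoechst-stained nuclei counted by high-content imaging. Bidirectional curve fitting against DMSO baseline.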
# [7] = biological target: Ratio of Nucleoli Translocation and Cytoplasm, AR (gene 367) (UniProt P10275); assay: UPITT_HCI_U2OS_AR_TIF2_Nucleoli_Cytoplasm_Ratio_Agonist: University of Pittsburgh U2OS Androgen Receptor-Transcriptional Intermediary Factor 2 (AR-TIF2) Agonism High Content Imaging Assay for Ratio of Nucleoli Translocation and Cytoplasm (AID 2284000; active = hit-call score of the fitted dose curve at least 0.9, where 1 is the maximum;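 note: hits raise the red nucleolar to cytoplasm ratio above vehicle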)
# Summary of the method: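 Read-out first: nucleolar-to-cytoplasm ratio of red (AR-RFP) signal, quantified by high-content imaging in U2OS cells co-expressing TIF2-GFP. Activity is scored as signal increase over DMSO. Single-point screening used 20 uM final (0.2% DMSO).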
# [8] = CCTE_Simmons_MITO_basal_resp_rate: CCTE's HepG2 Seahorse XF Respirometric Screening Assay at Basal Respiratory State, Simmons Lab (AID 2284001); details: actives raise or lower the signal
# Summary of the method: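 HepG2 respirometry; 7-pt titration 125 nM–100 uM final; kinetic OCR at 6 min intervals for 72 min; n=3 biological, technical singles; DMSO baseline, gain or loss fit; fenpyroximate (decrease) and 2,4-DNP (increase) controls.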
# [9] = CCTE_Simmons_MITO_max_resp_rate: CCTE's HepG2 Seahorse XF Respirometric Screening Assay at Maximal Respiratory State [uncoupled], Simmons Lab (AID 2284002); details: actives raise or lower the signal
# Summary of the method: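 Maximal respiration in HepG2 cells is recorded as OCR by Seahorse XF following FCCP injection. Compounds span 125 nM–100 uM final; activity is called in either direction against DMSO.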
# [10] = CCTE_Simmons_MITO_viability: CellTiter-Glo Viability Assessment for CCTE's HepG2 Seahorse XF Respirometric Screening Assay [post-hoc], Simmons Lab (AID 2284007; active = hit-call score of the fitted dose curve at least 0.9, where 1 is the maximum;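 for AC50: cells exposed to chemical for 90 min before the ATP read; actives lower ATP signal relative to DMSO baseline meaning reduced viability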)
# Summary of the method: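 HepG2 cells exposed 90 min to 7 concentrations from 125 nM to 100 uM final, then ATP measured by luciferase luminescence. Three biological replicates per concentration; DMSO vehicle; dichlone control at 10 nM–100 uM.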
# [11] = CCTE_Shafer_MEA_acute_spike_number: CCTE's Neural Acute Assay for Total Number of Spikes, Shafer Lab (AID 2284008);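 for AC50: curve fitted for decrease in spike count so AC50 reflects inhibitors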
# Summary of the method: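 Cortical neurons from rat, matured to DIV 13 or 15 on microelectrode arrays, are recorded at 37 C before and during 40-min exposure to 0.03-40 uM compound. Wells need >/= 10 active electrodes.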
# [12] = CCTE_Shafer_MEA_acute_firing_rate_mean: CCTE's Neural Acute Assay for Mean Firing Rate, Shafer Lab (AID 2284009);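 note: analyzed for loss of signal so actives lower firing rate relative to DMSO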
# Summary of the method: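 Percent change in well-mean firing rate was derived from extracellular spikes detected at 8x rms noise (300-5000 Hz band-pass) before and after a 40-min compound exposure. Cultures were primary rat cortical neurons, tested at 0.03-40 uM.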
# [13] = CCTE_Shafer_MEA_acute_burst_number: CCTE's Neural Acute Assay for Single-Electrode Bursts, Shafer Lab (AID 2284013)
# Summary of the method: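 Spontaneous network activity of primary rat cortical neurons was recorded extracellularly on microelectrode arrays at 37 C, with 40-min periods before and during exposure to 0.03-40 uM compound on DIV 13 or 15.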
# [14] = CCTE_Shafer_MEA_acute_burst_duration_mean: CCTE's Neural Acute Assay for Mean Burst Duration, Shafer Lab (AID 2284014);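 note: hits are decreases in mean burst duration relative to DMSO controls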
# Summary of the method: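 Read-out is the per-well percent change in mean burst duration (first to last spike within a single-electrode burst) between 40-min recordings before and after compound. Cultures were primary rat cortical neurons on MEAs, dosed at 0.03-40 uM on DIV 13 or 15.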
# DIO1 (gene 1733) = assay: CCTE_GLTED_hDIO1: CCTE's human Deiodinase 1 (DIO1) Inhibition Assay, Great Lakes Toxicology and Ecology Division (GLTED) Lab (AID 2283987; active = hit-call score of the fitted dose curve at least 0.9, where 1 is the maximum;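 note: isolated human DIO1 enzyme in a cell-free setup rather than cells; enzyme activity read as free iodide liberated from substrate via Sandell-Kolthoff colorimetry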)
# Summary of the method: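 Cell-free hDIO1 assay, triplicate plates. Absorbance of the Sandell-Kolthoff reaction reports enzyme-liberated iodide; iodinated chemicals or nitrite, iron and thiocyanate may interfere.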
# Chain of Nucleoli Translocation, AR (gene 367) (P10275 whole entry, looked up): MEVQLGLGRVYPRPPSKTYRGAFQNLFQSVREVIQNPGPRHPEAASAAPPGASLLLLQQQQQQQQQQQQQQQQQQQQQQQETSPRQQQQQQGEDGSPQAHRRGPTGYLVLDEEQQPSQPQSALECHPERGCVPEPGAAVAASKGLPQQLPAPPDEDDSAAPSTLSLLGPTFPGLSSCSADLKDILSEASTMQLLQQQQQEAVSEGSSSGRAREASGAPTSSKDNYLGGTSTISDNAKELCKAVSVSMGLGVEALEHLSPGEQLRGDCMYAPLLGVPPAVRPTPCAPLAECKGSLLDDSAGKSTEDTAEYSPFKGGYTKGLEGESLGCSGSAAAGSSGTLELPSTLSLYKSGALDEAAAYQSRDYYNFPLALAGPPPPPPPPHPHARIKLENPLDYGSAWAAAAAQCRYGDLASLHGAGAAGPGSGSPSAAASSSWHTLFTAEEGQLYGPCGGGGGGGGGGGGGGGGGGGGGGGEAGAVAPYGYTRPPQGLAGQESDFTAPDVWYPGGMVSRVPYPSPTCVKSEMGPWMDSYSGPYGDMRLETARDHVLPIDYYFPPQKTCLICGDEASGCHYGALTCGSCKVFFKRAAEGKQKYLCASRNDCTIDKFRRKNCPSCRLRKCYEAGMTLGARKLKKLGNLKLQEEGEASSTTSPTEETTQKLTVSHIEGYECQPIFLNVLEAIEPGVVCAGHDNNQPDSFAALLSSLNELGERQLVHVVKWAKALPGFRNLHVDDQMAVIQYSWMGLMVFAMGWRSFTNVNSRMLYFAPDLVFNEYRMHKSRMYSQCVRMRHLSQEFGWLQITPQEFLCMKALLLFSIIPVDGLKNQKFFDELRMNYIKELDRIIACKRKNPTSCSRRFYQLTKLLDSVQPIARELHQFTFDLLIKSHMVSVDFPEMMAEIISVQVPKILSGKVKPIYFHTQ
# Chain of Ratio of Nucleoli Translocation and Cytoplasm, AR (gene 367) (P10275 whole entry, looked up): as above
smiles,measurement,setting,value
O=c1[nH]c(=O)[nH]c(=O)[nH]1,outcome,[1],inactive
same,outcome,[2],inactive
same,outcome,[3],inactive
same,outcome,[4],inactive
same,outcome,[5],inactive
same,outcome,[6],inactive
CC(=O)[O][Hg][c]1ccccc1,AC50,[1],0.29 µM (active)
same,outcome,[2],inactive
same,AC50,[3],0.424 µM (active)
same,outcome,[7],inactive
same,AC50,[8],13.1 µM (active)
same,AC50,[9],13.1 µM (active)
same,AC50,[10],81.7 µM (active)
same,outcome,[11],inactive
same,outcome,[12],inactive
same,AC50,[4],53.5 µM (active)
same,outcome,[5],inactive
same,AC50,[6],50 µM (active)
same,AC50,[13],0.91 µM (active)
same,AC50,[14],29.5 µM (active)
C[C@]12CCC(=O)C[C@@H]1CC[C@@H]1[C@@H]2CC[C@]2(C)[C@@H](O)CC[C@@H]12,outcome,[8],inactive
same,outcome,[9],inactive
same,outcome,[10],inactive
same,AC50,[11],20 µM (active)
same,AC50,[12],20 µM (active)
same,outcome,[4],inactive
same,outcome,[5],inactive
same,outcome,[13],inactive
same,outcome,[14],inactive
CC12CC1(C)C(=O)N(c1cc(Cl)cc(Cl)c1)C2=O (stereo not given),AC50,[1],0.134 µM (active)
same,outcome,[2],inactive
same,outcome,[3],inactive
same,outcome,[7],inactive
same,outcome,[4],inactive
same,outcome,[5],inactive
same,outcome,[6],inactive
COP(=O)(OC)O/C(=C\Cl)c1cc(Cl)c(Cl)cc1Cl,AC50,DIO1 (gene 1733),48.7 µM (active)
same,AC50,[1],50 µM (active)
same,outcome,[2],inactive
same,outcome,[3],inactive
same,AC50,[7],50 µM (active)
same,outcome,[4],inactive
same,outcome,[5],inactive
O=[N+]([O-])c1ccc(O)c([N+](=O)[O-])c1,outcome,[1],inactive
same,outcome,[3],inactive
same,outcome,[7],inactive
same,AC50,[8],13 µM (active) and 10.3 µM (active)
same,outcome,[9],inactive
same,AC50,[10],18.1 µM (active)
same,outcome,[10],inactive
same,outcome,[4],inactive
same,outcome,[5],inactive
same,outcome,[6],inactive
CC(C)(C)CC(C)(C)c1ccc(O)cc1,AC50,DIO1 (gene 1733),90.7 µM (active)
same,outcome,[3],inactive
same,AC50,[8],27.6 µM (active)
same,AC50,[9],27.7 µM (active)
same,outcome,[10],inactive
same,AC50,[11],6.06 µM (active)
same,AC50,[12],6.07 µM (active)
same,outcome,[4],inactive
same,outcome,[5],inactive
same,outcome,[6],inactive
same,outcome,[13],inactive
same,outcome,[14],inactive
